Measurements: PubChem BioAssay
The source made the active and inactive calls.

How the values were obtained:
[1] = test system: Plasmodium falciparum Sir2 (PF13_0152, Sir2A); test: pfSir2 binders on small-molecule microarrays, primary screen, biochemical, small-molecule microarray, 635 nm fluorescence (AID 1098); settings: small-molecule microarray binding, fluorescence 635 nm; higher = more signal;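 note: score merges spot fluorescence intensity with its signal-to-noise ratio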
[2] = small-molecule microarray binders of probe aDKK1, primary screen, biochemical, biotinylated probe, 635/667 nm fluorescence (AID 1099); settings: higher = more signal;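 note: score merges 667nm spot fluorescence with signal to noise across triplicate slides; reference of the scale not given here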
[3] = small-molecule microarray binders of probe aCHRDL2, primary screen, biochemical, biotinylated probe, 635/667 nm fluorescence (AID 1100); settings: higher = more signal
[4] = splicing luciferase reporter signal modulators, primary screen, spliceosome inhibition project, cell-based, HEK293, splice +/- reporter (AID 1101); settings: luminescence, 24 h, higher = more signal, called active from +8 up or from −8 down;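 note: HEK293 cells carrying a splicing-competent luciferase reporter gene; test concentration not given here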
[5] = biological target: Fibroblast growth factor 10 (Homo sapiens) (UniProt O15520); test: FGF10 binders on small-molecule microarrays, primary screen, biochemical, small-molecule microarray, 635 nm fluorescence (AID 1102); settings: FGF10 binding, fluorescence 635 nm, higher = more signal
[6] = test system: glycogen synthase kinase-3 (GSK3A per assay name; protocol says GSK3B); test: GSK3 binders on small-molecule microarrays, primary screen, biochemical, small-molecule microarray, 635 nm fluorescence, GSK3A (AID 1103); settings: small-molecule microarray binding, fluorescence 635 nm; higher = more signal; note: the record names both GSK3A and GSK3B
[7] = biological target: Epidermal growth factor receptor (Homo sapiens) (UniProt P00533); test: EGFR binders on small-molecule microarrays, primary screen, biochemical, small-molecule microarray, 635 nm fluorescence (AID 1104); settings: EGFR binding, higher = more signal;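 note: score merges 667 nm emission intensity with spot signal to noise over triplicate slides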
[8] = biological target: Follistatin-related protein 3 (Homo sapiens) (UniProt O95633); test: FSTL3 binders on small-molecule microarrays, primary screen, biochemical, small-molecule microarray, 635 nm fluorescence (AID 1105); settings: FSTL3 binding, higher = more signal;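 note: score merges emission near 667 nm and signal to noise per printed spot across three slides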
[9] = biological target: Dickkopf-related protein 1 (Homo sapiens) (UniProt O94907); test: DKK1 binders on small-molecule microarrays, primary screen, biochemical, small-molecule microarray, 635 nm fluorescence scan (AID 1106); settings: DKK1 binding, higher = more signal;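 note: score merges emission near 667 nm with signal to noise over three replicate slides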
[10] = test system: Inhibin beta A chain (activin A); test: INHBA (activin A) binders on microarrays, primary screen, biochemical, small-molecule microarray, 635 nm fluorescence scan (AID 1107); settings: small-molecule microarray binding, higher = more signal;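 note: mouse activin A protein probed at 4.33 µg/mL on printed slides; score merges bound-protein fluorescence near 667 nm with spot signal-to-noise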

Epidermal growth factor receptor (Homo sapiens), sequence (P00533 whole entry, looked up): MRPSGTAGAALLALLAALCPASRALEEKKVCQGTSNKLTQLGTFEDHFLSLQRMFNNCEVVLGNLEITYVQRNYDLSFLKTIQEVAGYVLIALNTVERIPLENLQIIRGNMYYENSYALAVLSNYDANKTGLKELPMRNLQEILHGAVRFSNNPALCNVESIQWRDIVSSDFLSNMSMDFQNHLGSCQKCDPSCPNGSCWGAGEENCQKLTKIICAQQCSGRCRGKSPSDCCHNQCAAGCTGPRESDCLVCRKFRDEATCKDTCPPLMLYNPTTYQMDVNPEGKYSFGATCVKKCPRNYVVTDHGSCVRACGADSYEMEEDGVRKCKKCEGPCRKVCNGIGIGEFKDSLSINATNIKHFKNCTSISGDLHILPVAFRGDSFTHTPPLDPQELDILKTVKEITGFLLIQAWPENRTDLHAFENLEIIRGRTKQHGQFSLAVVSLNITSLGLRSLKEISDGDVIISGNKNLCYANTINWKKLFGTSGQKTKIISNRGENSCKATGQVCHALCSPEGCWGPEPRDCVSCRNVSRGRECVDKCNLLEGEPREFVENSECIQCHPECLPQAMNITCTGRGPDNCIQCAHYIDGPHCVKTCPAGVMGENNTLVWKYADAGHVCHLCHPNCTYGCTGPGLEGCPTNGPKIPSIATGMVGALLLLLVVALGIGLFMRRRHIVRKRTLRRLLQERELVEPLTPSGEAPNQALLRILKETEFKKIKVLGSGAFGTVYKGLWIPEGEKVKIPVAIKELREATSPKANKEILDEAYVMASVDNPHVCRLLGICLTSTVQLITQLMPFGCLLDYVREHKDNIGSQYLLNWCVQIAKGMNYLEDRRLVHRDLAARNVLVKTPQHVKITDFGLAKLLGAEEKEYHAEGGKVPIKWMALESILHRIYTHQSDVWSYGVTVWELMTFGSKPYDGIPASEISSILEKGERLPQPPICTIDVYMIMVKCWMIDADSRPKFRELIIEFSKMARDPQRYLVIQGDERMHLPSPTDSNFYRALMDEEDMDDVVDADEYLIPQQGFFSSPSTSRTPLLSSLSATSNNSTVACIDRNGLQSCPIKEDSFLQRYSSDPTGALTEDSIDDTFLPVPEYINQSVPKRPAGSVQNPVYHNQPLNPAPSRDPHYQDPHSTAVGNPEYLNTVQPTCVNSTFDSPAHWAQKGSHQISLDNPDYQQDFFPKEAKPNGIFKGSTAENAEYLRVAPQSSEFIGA
Follistatin-related protein 3 (Homo sapiens), sequence (O95633 whole entry, looked up): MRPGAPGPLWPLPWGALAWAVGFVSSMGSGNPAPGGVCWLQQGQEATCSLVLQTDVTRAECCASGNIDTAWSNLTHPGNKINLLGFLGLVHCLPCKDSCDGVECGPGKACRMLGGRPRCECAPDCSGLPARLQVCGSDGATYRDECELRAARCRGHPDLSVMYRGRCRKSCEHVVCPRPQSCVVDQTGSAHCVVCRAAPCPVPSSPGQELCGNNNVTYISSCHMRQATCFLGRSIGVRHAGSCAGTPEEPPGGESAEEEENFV
Fibroblast growth factor 10 (Homo sapiens), sequence (O15520 whole entry, looked up): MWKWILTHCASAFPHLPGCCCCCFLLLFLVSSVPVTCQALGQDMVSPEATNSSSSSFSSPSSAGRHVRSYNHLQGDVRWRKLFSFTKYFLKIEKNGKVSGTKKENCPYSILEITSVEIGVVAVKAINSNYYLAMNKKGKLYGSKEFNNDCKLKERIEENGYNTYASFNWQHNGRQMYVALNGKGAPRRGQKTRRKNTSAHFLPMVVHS
Dickkopf-related protein 1 (Homo sapiens), sequence (O94907 whole entry, looked up): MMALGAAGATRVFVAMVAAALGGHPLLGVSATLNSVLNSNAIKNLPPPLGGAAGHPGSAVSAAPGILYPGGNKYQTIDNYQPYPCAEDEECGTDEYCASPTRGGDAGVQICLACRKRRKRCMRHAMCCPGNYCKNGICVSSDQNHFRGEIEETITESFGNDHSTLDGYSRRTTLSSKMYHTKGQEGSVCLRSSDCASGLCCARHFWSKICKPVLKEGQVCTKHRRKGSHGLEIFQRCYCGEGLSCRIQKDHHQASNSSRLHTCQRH

Compound | composite z-score [1] | composite z-score [2] | composite z-score [3] | z-score [4] | composite z-score [5] | composite z-score [6] | composite z-score [7] | composite z-score [8] | composite z-score [9] | composite z-score [10]
COCCOC(=O)N1C(=O)[C@@]2(c3cc(C#CCC(C(=O)OC)C(=O)OC)ccc31)[C@H](c1ccc(O)cc1)N1[C@H](c3ccccc3)[C@H](c3ccccc3)OC(=O)[C@H]1[C@@H]2C(N)=O | 0.224 | 0.36 | 0.461 | -1.06 (inactive) | 0.833 | 1.06 | 0.212 | 0.825 | 0.417 | 0.626
CCOc1cc(C(O)C2C=CC3C(=O)N(c4ccccc4)C(=O)C3N2Nc2ccc([N+](=O)[O-])cc2)ccc1O (stereo not given) | 1.33 | -0.0703 | -0.129 | -0.214 (inactive) | 0.575 | 0.757 | 0.317 | 0.429 | 0.0577 | 0.199
NCCCCCCNC(=O)[C@H]1C[C@H]2C(=O)NCC(=O)N2[C@H]1c1cccc(OCCO)c1 | 1.56 | 0.0447 | 0.161 | -0.283 (inactive) | 0.641 | 1.1 | 0.544 | 0.563 | 0.978 | -0.0745
CCOC(=O)C[C@H]1[C@H](OC(=O)c2ccc(-c3ccccc3)cc2)[C@@H](NC(=O)c2ccc(-c3ccccc3)cc2)c2cc(OCCCO)ccc2N1C(=O)Cc1ccc(OC)cc1 | -0.253 | -0.0067 | 0.45 | 0.101 (inactive) | 0.256 | -0.194 | -0.0509 | -0.0478 | 0.0032 | 0.638
N#Cc1ccc(NN2C(C(O)C3CCCCC3)C=CC3C(=O)N(c4ccccc4)C(=O)C32)cc1 (stereo not given) | 0.908 | 0.458 | 0.811 | 1.23 (inactive) | 1.09 | 1.3 | -0.0355 | 1.28 | -0.547 | 0.249
CC(=O)NCCCC[C@@H]1NC(=O)[C@@H]2C[C@H](C(=O)NCCCCN(C)C)[C@H](c3ccc(O)cc3)N2C1=O | -0.165 | -0.161 | 0.704 | -1.12 (inactive) | -0.117 | 0.0247 | -0.588 | -0.723 | 0.295 | -0.727
CC(=O)C1=CCC(c2ccccc2)N(S(=O)(=O)c2ccc(C)cc2)C1 (stereo not given) | 1.4 | 0.196 | 0.469 | 0.0149 (inactive) | 0.586 | 0.258 | 0.255 | 1.01 | 0.0538 | 1.12
